# Experimental data reported in the supplement of paper PMC12645437, “Orthogonal IMiD-Degron Pairs Induce Selective Protein Degradation in Cells” (ACS Chemical Biology, 2025).
# Whole data set: some 8,300 sequences, median “log2 fold change of degron read counts, EGFP-low vs EGFP+ sorted cells (limma voom), compound-induced degradation” near -1.1, cut for the highest 2% near 3.2. The entries come from a sample that favours the highest values as a whole.
# T1: CRBN, Q96SW2
# T1 chain: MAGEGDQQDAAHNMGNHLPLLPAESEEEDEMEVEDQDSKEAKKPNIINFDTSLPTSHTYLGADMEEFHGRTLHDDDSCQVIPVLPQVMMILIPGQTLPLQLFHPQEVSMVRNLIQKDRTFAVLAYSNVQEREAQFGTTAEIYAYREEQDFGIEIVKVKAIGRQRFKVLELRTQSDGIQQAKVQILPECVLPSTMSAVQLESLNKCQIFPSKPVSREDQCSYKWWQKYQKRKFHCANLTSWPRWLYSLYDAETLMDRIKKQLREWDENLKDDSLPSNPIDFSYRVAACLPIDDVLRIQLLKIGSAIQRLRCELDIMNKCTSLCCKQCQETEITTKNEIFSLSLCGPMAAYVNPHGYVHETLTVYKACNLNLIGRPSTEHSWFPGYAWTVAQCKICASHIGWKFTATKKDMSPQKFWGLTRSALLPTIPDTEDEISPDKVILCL
# Target: T1, CRBN, Q96SW2
# Experiment: log2 fold change of degron read counts, EGFP-low vs EGFP+ sorted cells (limma voom), compound-induced degradation; higher = more compound-induced degradation of the degron-EGFP fusion; degrons are variants of IKZF1/3 zinc finger 2; compound dose not given here
# Details: Jurkat, 18 h
# [1] = compound: compound 19 (5-tert-butyl-thalidomide)
# [2] = compound: compound 22 (5-morpholino-thalidomide)
# [3] = compound: compound 33 (diphenyl IMiD analogue)
# 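Further: pooled lentiviral library of zinc finger degron-EGFP fusions in mCherry-positive Jurkat cells, FACS-sorted after compound exposure, with degron abundance counted by next-generation sequencing.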
Sequence,log2 fold change of degron read counts [1],log2 fold change of degron read counts [2],log2 fold change of degron read counts [3],log2 fold change of degron read counts (compound: thalidomide)
"FSCEICGAPFTQKGNLLRHIKL [46F_47S_49E_50I_52G_53A_54P_55F_67L_, Q9UKT9]",3.54,2.69,1.29,1.99
"FCCEICGAPFTQKGNLLRHIKL [46F_47C_49E_50I_52G_53A_54P_55F_67L_, Q9UKT9]",3.63,2.99,1.57,2.05
"FKCEICGAPFTQKGNLLRHIKL [46F_47K_49E_50I_52G_53A_54P_55F_67L_, Q9UKT9]",2.99,1.73,-0.501,2.51
"FSCEICGADFTQKGNLLRHIKL [46F_47S_49E_50I_52G_53A_54D_55F_67L_, Q9UKT9]",0.281,-0.67,-0.225,-0.832
"FCCEQCGAPFTQKGNLLRHIKL [46F_47C_49E_50Q_52G_53A_54P_55F_67L_, Q9UKT9]",-0.706,-2.38,-1.75,-1.28
"FCCEICGADFTQKGNLLRHIKL [46F_47C_49E_50I_52G_53A_54D_55F_67L_, Q9UKT9]",0.103,-0.401,0.273,-0.00478
"FHCNQCGRVFTQKGNLLRHIKL [46F_47H_49N_50Q_52G_53R_54V_55F_67L_, Q9UKT9]",-1.76,-2.76,-1.72,-1.87
"FTCPQCGAAFTQKGNLLRHIKL [46F_47T_49P_50Q_52G_53A_54A_55F_67L_, Q9UKT9]",-0.476,0.413,1.73,0.798
"FRCEVCGAMFTQKGNLLRHIKL [46F_47R_49E_50V_52G_53A_54M_55F_67L_, Q9UKT9]",-0.953,-0.985,0.652,0.605
"FLCDICGAKFTQKGNLLRHIKL [46F_47L_49D_50I_52G_53A_54K_55F_67L_, Q9UKT9]",-0.855,-1.86,-1.23,0.0222
"FKCDICGAKFTQKGNLLRHIKL [46F_47K_49D_50I_52G_53A_54K_55F_67L_, Q9UKT9]",-2.45,-3.31,-3.09,-2.29
"FWCDICGAKFTQKGNLLRHIKL [46F_47W_49D_50I_52G_53A_54K_55F_67L_, Q9UKT9]",3.22,3.7,0.265,-0.173
"FNCDICGAKFTQKGNLLRHIKL [46F_47N_49D_50I_52G_53A_54K_55F_67L_, Q9UKT9]",0.554,-1.18,-2.65,-2.02
"FECDICGAKFTQKGNLLRHIKL [46F_47E_49D_50I_52G_53A_54K_55F_67L_, Q9UKT9]",-0.727,-2.12,-2.83,0.61
"FYCDICGAKFTQKGNLLRHIKL [46F_47Y_49D_50I_52G_53A_54K_55F_67L_, Q9UKT9]",3.2,3.32,0.608,-0.632
"FCCDICGAKFTQKGNLLRHIKL [46F_47C_49D_50I_52G_53A_54K_55F_67L_, Q9UKT9]",1.97,1.65,-1.18,0.858
"FMCDICGAKFTQKGNLLRHIKL [46F_47M_49D_50I_52G_53A_54K_55F_67L_, Q9UKT9]",-0.74,-1.21,-0.567,-0.432
"FFCDICGAKFTQKGNLLRHIKL [46F_47F_49D_50I_52G_53A_54K_55F_67L_, Q9UKT9]",3.35,3.15,0.231,-0.76
"FTCDICGAKFTQKGNLLRHIKL [46F_47T_49D_50I_52G_53A_54K_55F_67L_, Q9UKT9]",-0.131,0.993,-1.38,0.963

Sequence,log2 fold change of degron read counts [1],log2 fold change of degron read counts [2],log2 fold change of degron read counts [3],log2 fold change of degron read counts (compound: thalidomide)
"FQCDICGAKFTQKGNLLRHIKL [46F_47Q_49D_50I_52G_53A_54K_55F_67L_, Q9UKT9]",-0.69,2.25,-0.885,3.28
"FICDICGAKFTQKGNLLRHIKL [46F_47I_49D_50I_52G_53A_54K_55F_67L_, Q9UKT9]",-1.2,1.29,-0.575,0.898
"FNCDVCGAHFTQKGNLLRHIKL [46F_47N_49D_50V_52G_53A_54H_55F_67L_, Q9UKT9]",-0.166,-1.87,-1.95,-2.36
"FLCPQCGAPFTQKGNLLRHIKL [46F_47L_49P_50Q_52G_53A_54P_55F_67L_, Q9UKT9]",-1.51,-0.398,0.89,0.718
"LRCNQCGFVCTQKGNLLRHIKL [46L_47R_49N_50Q_52G_53F_54V_55C_67L_, Q9UKT9]",-1.27,-2.74,-1.29,-1.39
"FGCEICGAFFTQKGNLLRHIKL [46F_47G_49E_50I_52G_53A_54F_55F_67L_, Q9UKT9]",2.48,1.05,2.58,0.0705
"FECPVCGADFTQKGNLLRHIKL [46F_47E_49P_50V_52G_53A_54D_55F_67L_, Q9UKT9]",-1.59,-1.56,2.05,2.24
"FDCEVCGAQFTQKGNLLRHIKL [46F_47D_49E_50V_52G_53A_54Q_55F_67L_, Q9UKT9]",1.45,0.572,-0.0193,1.19
"FSCEVCGAQFTQKGNLLRHIKL [46F_47S_49E_50V_52G_53A_54Q_55F_67L_, Q9UKT9]",2.77,2.35,1.32,1.33
"FICEVCGAQFTQKGNLLRHIKL [46F_47I_49E_50V_52G_53A_54Q_55F_67L_, Q9UKT9]",-0.278,2.8,2.99,2.69
"FQCEVCGAQFTQKGNLLRHIKL [46F_47Q_49E_50V_52G_53A_54Q_55F_67L_, Q9UKT9]",0.659,2.56,2.21,3.77
"FYCEVCGAQFTQKGNLLRHIKL [46F_47Y_49E_50V_52G_53A_54Q_55F_67L_, Q9UKT9]",3.53,3.57,2.99,1.94
"FACEVCGAQFTQKGNLLRHIKL [46F_47A_49E_50V_52G_53A_54Q_55F_67L_, Q9UKT9]",3.49,2.06,0.981,0.73
"FVCEVCGAQFTQKGNLLRHIKL [46F_47V_49E_50V_52G_53A_54Q_55F_67L_, Q9UKT9]",0.146,2.74,2.92,2.99
"FHCEVCGAQFTQKGNLLRHIKL [46F_47H_49E_50V_52G_53A_54Q_55F_67L_, Q9UKT9]",1.71,2.6,1.97,0.794
"FWCEVCGAQFTQKGNLLRHIKL [46F_47W_49E_50V_52G_53A_54Q_55F_67L_, Q9UKT9]",3.44,3.79,2.82,2.03
"FRCEVCGAQFTQKGNLLRHIKL [46F_47R_49E_50V_52G_53A_54Q_55F_67L_, Q9UKT9]",0.18,0.339,1.48,1.56
"FECEVCGAQFTQKGNLLRHIKL [46F_47E_49E_50V_52G_53A_54Q_55F_67L_, Q9UKT9]",-0.548,-1.16,1.28,2.29
"FNCEVCGAQFTQKGNLLRHIKL [46F_47N_49E_50V_52G_53A_54Q_55F_67L_, Q9UKT9]",2.48,1.07,0.414,0.334
